# Measured values: PubChem BioAssay AID463173 (ICCB-Longwood Screening Facility, Harvard Medical School, 2010)
# Hit rate of the full screen: of about 52,000 compounds, about 1,700 (3.3%) were called active. Rule as the data show it: active = survival mostly below about 52% (no sharp cut-off); inactive = mostly above about 56%. Only a selection was taken, and actives are over-represented in it overall.
# Tested on: Wild type
# Test: growth inhibition of S. aureus wild type versus tarO mutant, primary screen, teichoic acid synthesis inhibitors, RN4220, OD600 (AID 463173)
# Settings: S. aureus RN4220 wild type/DeltatarO growth, OD600, 18 h, hits give low values, screened at 18.75 µg/mL (by protocol)
row,Compound,survival
1,CCOc1ccc(-c2c(C)nn3c(C)c(C(=O)Nc4cc(C)cc(C)c4)cnc23)cc1OCC,133% (inactive)
2,Cc1ccccc1-c1ncnn1-c1sc2c(c1C#N)CCCCC2,65% (inactive)
3,COc1ccc2c(c1)c1c(c(=O)n(Cc3ccccc3)c(=O)n1Cc1ccc(C)cc1)n2C,87% (inactive)
4,Cc1ccc2nc(-c3ccccc3O)c(Nc3ccccc3C)n2c1,79% (inactive)
5,COc1ccc(NC(=O)CSc2ncc3c(n2)-c2ccccc2N(Cc2ccc(C)cc2)S3(=O)=O)cc1Cl,134% (inactive)
6,O=C(CSc1nc2c([nH]c3ccccc32)c(=O)n1-c1ccccc1)Nc1cccc(C(F)(F)F)c1,-6% (active)
7,Cc1ccccc1NC(=O)CSc1nnc(C)c(=O)[nH]1,89% (inactive)
8,COc1ccc2c(c1)c1c(c(=O)n(-c3cccc(Cl)c3)c(=O)n1CC(=O)N1CCCC1)n2C,73% (inactive)
9,CCOc1ccc(NC(=O)Cn2c(=O)n(Cc3ccc(C(=O)NCc4ccc5c(c4)OCO5)cc3)c(=O)c3ccccc32)cc1,98% (inactive)
10,CCNC(=O)c1cnc2c(-c3ccccc3)c(C)nn2c1C,0% (active)
11,Cc1cc(C)cc(NC(=O)C2CCN(S(=O)(=O)c3cccc(-c4noc(C)n4)c3)CC2)c1,-6% (active)
12,COc1cc(Cl)c(C)cc1NC(=O)Cn1cc(S(=O)(=O)N2CCN(c3ccccc3F)CC2)c2ccccc2c1=O,68% (inactive)
13,Oc1ccc(NCc2ccccc2OCc2ccc(Cl)cc2)cc1,72% (inactive)
14,Cc1ccc(Cl)cc1NC(=O)Nc1nnc(N(C)Cc2ccccc2)s1,93% (inactive)
15,Cc1cccc(C)c1NC(=O)CSc1ncc2c(n1)-c1ccc(Cl)cc1N(Cc1ccccc1)S2(=O)=O,-2% (active)
16,CCOC(=O)c1ccc(CN(Cc2ccc(OC)cc2)S(=O)(=O)c2cccc(C(F)(F)F)c2)cc1,73% (inactive)
17,CCOC(=O)N1CCc2c(sc3c2c(=O)n(Cc2ccccc2)c(=O)n3CC(=O)Nc2ccc(F)cc2)C1,87% (inactive)
18,Cc1ccc(N(C)C(=O)C2CCN(S(=O)(=O)c3cn(C)cn3)CC2)cc1,10% (active)
19,CCOC(=O)CSc1nc2sc3c(c2c(=O)n1Cc1ccccc1)CC(C)CC3 (stereo not drawn),68% (inactive)
20,O=C(Nc1ccc(NC(=O)c2cccs2)cc1)c1cccs1,113% (inactive)
21,CC(=O)N1CCC(N(Cc2ccc(C)o2)C(=O)Nc2ccc(C)cc2)CC1,70% (inactive)
22,COc1ccc(-c2cccc(NS(=O)(=O)c3ccc(C)s3)c2)nn1,91% (inactive)
23,Cc1nn(S(=O)(=O)c2ccccc2)c(C)c1S(=O)(=O)N1CCC(C)CC1,81% (inactive)
24,COC(=O)c1ccc(NC(=O)CN2C(=O)c3cccc4cccc2c34)cc1,85% (inactive)

row,Compound,survival
1,O=C(Cn1c(=O)n(Cc2ccco2)c(=O)c2sc3ccccc3c21)Nc1ccc(F)cc1F,84% (inactive)
2,COc1ccccc1NC(=O)N1c2ccccc2Sc2ccccc21,-1% (active)
3,Cc1ccc(CNc2cc(C)nc3nc(-c4ccc(C)cc4)nn23)cc1,66% (inactive)
4,Cc1ccccc1CN1CCc2nc(N3CCN(c4ncccn4)CC3)ncc2C1,75% (inactive)
5,COc1ccc(Cl)c2sc(NC(=O)c3ccc(S(=O)(=O)N4CCCC4)cc3)nc12,73% (inactive)
6,CCN(CC)CCCNC(=O)c1ccc2c(c1)sc1nc(-c3ccc(C)cc3)cn12,8% (active)
7,O=C(CS(=O)(=O)c1cccc2nsnc12)Nc1cc(F)ccc1F,97% (inactive)
8,Cc1ccc(N2CC(NC(=O)Cc3cccs3)CC2=O)cc1C (stereo not drawn),19% (inactive)
9,COc1ccc(-c2[nH]c(-c3ccccc3)nc2SCC(=O)NC2CCCC2)cc1,80% (inactive)
10,CC(=O)c1ccc(NC(=O)Cn2ncc3c(C)n(Cc4ccc(F)cc4)c(C)c3c2=O)cc1,74% (inactive)
11,Fc1ccc(C(NCCc2ccc(Cl)cc2)c2nnc(-c3ccccc3Cl)o2)cc1 (stereo not drawn),11% (active)
12,CCOCCCN(Cc1ccco1)C(=O)c1cc2c(s1)-c1c(C)cccc1OC2,12% (active)
13,Cc1ccc(-n2c(=O)[nH]c3cc(C(=O)NCCc4ccccc4)ccc3c2=O)cc1,85% (inactive)
14,Cc1ccc(C)c(N2CCN(S(=O)(=O)c3ccc4[nH]c5c(c4c3)CCCC5)CC2)c1,-4% (active)
15,Cc1cc(C)n(-c2nc3ccccc3nc2Nc2ccc(Cl)cc2Cl)n1,86% (inactive)
16,CCOC(=O)c1ccccc1NC(=O)c1ccco1,121% (inactive)
17,Cc1cc(C)c2nc(N(Cc3cccnc3)C(=O)CCS(=O)(=O)c3ccccc3)sc2c1,59% (inactive)
18,CCOc1ccccc1CNC(=O)c1cc2oc3ccccc3c2n1CC,2% (active)
19,CCn1c(C(=O)NCc2ccc(C)cc2)cc2sc(Cl)cc21,78% (inactive)
20,Cc1ccc(-c2nc3ccccn3c2Nc2ccccc2C)s1,11% (active)
21,COc1ccc(-c2cc(C(F)(F)F)nc(SCC(=O)N3CCCCC3)n2)cc1OC,90% (inactive)
22,CCN(CC)S(=O)(=O)c1ccc2c(c1)N(CC(=O)NCc1ccccc1)C(=O)C1CCCCN21 (stereo not drawn),102% (inactive)
23,COC(=O)c1c(NC(=O)COc2ccc(OC)cc2)sc2c1CCC(C)C2 (stereo not drawn),86% (inactive)
24,N#CC1=C(N)SC(N)=C(C#N)C1c1cc2c(cc1Cl)OCO2,112% (inactive)

row,Compound,survival
1,COc1ccc(C2CC(=O)c3cc(-c4nc(-c5cccc(Cl)c5)cs4)c(=O)[nH]c3C2)cc1 (stereo not drawn),67% (inactive)
2,COc1ccc(-c2nc(-c3ccccc3)c(-c3ccccc3)[nH]2)cc1Br,81% (inactive)
3,COc1ccc2oc(=O)c(C(=O)Nc3cccc(C(=O)O)c3)cc2c1,68% (inactive)
4,COc1ccc(S(=O)(=O)c2c(Nc3ccc(C)cc3)sc(C(=O)c3ccc4c(c3)OCO4)c2N)cc1,143% (inactive)
5,COc1ccc(Nc2ncnc3scc(-c4ccc(F)cc4)c23)cc1,79% (inactive)
6,CN(C)C(=O)c1c(NC(=O)c2ccccc2F)sc2c1CCCC2,82% (inactive)
7,NC(=O)c1ccccc1NC(=O)c1ccc(-c2ccc(Br)cc2)o1,95% (inactive)
8,Clc1ccc(OCc2nc3ccccc3n2Cc2ccccc2)c(Cl)c1,7% (active)
9,COC(=O)C1CCN(S(=O)(=O)c2cc3c4c(c2)C(C)C(=O)N4CCC3)CC1 (stereo not drawn),125% (inactive)
10,CCCCN(CCCC)CCNC(=O)c1cn(CC)c2ccc(S(=O)(=O)N3CCc4ccccc4C3)cc2c1=O,84% (inactive)
11,COc1cc(OC)c(OC)cc1CN1CCc2nc(N3CCN(C)CC3)ncc2C1,82% (inactive)
12,Cc1ccc(C)c(OCc2nc3ccccc3n2C)c1,85% (inactive)
13,CCOC(=O)CSc1nc2cc3c(cc2c(=O)n1CCCC(=O)NCCc1ccc(OC)c(OC)c1)OCO3,-4% (active)
14,COCCCN(Cc1ccco1)C(=O)c1cc2c(s1)-c1ccccc1OC2,12% (active)
15,CCCCNc1nc2c(c(=O)n(Cc3ccccc3)c(=O)n2C)n1C,67% (inactive)
16,COC(=O)c1ccc(NC(=O)CC2C(=O)N(c3ccccc3)C(=O)N2Cc2ccc(F)cc2)cc1 (stereo not drawn),14% (active)
17,COc1ccccc1-c1nnc(SCC(=O)c2ccc(Cl)cc2)n1-c1ccccc1,0% (active)
18,Oc1ccccc1-c1nnc(SCc2ccccc2)o1,103% (inactive)
19,O=C(Nc1nc2nc(-c3ccccc3)cc(=O)n2[nH]1)c1ccc(Cl)cc1,88% (inactive)
20,CC(CC(=O)Nc1ccc(Br)cc1F)S(=O)(=O)c1ccc2c(c1)NC(=O)CO2 (stereo not drawn),63% (inactive)
21,Cc1ccc(S(=O)(=O)Cc2nc(-c3ccc(C(=O)NCCCOC(C)C)cc3)oc2C)cc1,75% (inactive)
22,O=C(Nc1ccccc1C(F)(F)F)C1(S(=O)(=O)c2ccc(Cl)cc2)CC1,94% (inactive)
23,O=C(CSCc1cnn(-c2ccccc2)c1-n1cccc1)NCc1cccc(Cl)c1,91% (inactive)
24,CC(=O)Nc1c(C)nn(-c2ccccc2)c1N1CCC(C(=O)NCc2cccc(Cl)c2)CC1,71% (inactive)

row,Compound,survival
1,COc1ccc(Nc2cc(C(=O)NCc3cccs3)c3ccccc3n2)cc1,145% (inactive)
2,Cc1ccc(-n2nnnc2CNC(=O)c2ccc(F)cc2)cc1C,124% (inactive)
3,Cc1ccc(C)c(Cn2c3ccccc3c3cnn(CC(=O)NCCC4=CCCCC4)c(=O)c32)c1,82% (inactive)
4,O=C(Nc1c(C(=O)N2CCN(c3ccccc3F)CC2)oc2ccccc12)c1ccco1,69% (inactive)
5,COc1ccc(-c2noc(CSc3nnc(Cc4ccccc4)n3-c3cccc(C)c3)n2)cc1,67% (inactive)
6,Cc1ccc(CCNC(=O)c2ccc(CSCc3ccccc3Cl)o2)cc1,72% (inactive)
7,Cc1oc2ccc(O)c(CN3CCN(C)CC3)c2c1C(=O)Nc1cccc(C(F)(F)F)c1,92% (inactive)
8,CC(C)Cn1c(/C=C/c2ccc(F)cc2)nc2ccccc21,-12% (active)
9,O=C(NC1CCCCC1)c1cccnc1Nc1ccccc1F,113% (inactive)
10,O=c1cc(-c2ccc(F)cc2)nc(SCc2nc(-c3ccccc3Cl)no2)[nH]1,121% (inactive)
11,COc1cc(C(=O)Nc2ccc3nc(SCc4ccccc4)sc3c2)cc(OC)c1OC,86% (inactive)
12,CCCCN1C(=O)C(O)(CC(=O)c2ccc(C(C)(C)C)cc2)c2ccccc21 (stereo not drawn),3% (active)
13,COC(=O)c1ccc(Cn2nc(-c3ccc(C)cc3)ccc2=O)cc1,145% (inactive)
14,CCOc1ccc(CN2CCN(Cc3ccc4c(c3)c3ccccc3n4CC)CC2)cc1,-1% (active)
15,O=C(c1ccc(F)cc1)n1nc(-c2cccnc2)nc1NCc1ccccc1,81% (inactive)
16,Cc1nc2nc(NC(=O)C(C)C)[nH]n2c(=O)c1Cc1ccccc1,88% (inactive)
17,CCCn1c(N2CCN(C(=O)Nc3ccc(OC)cc3)CC2)nc2ccccc21,94% (inactive)
18,Cc1cccc(N2CCN(C(=O)Cn3c(=O)c4cccn4c4ccc(F)cc43)CC2)c1C,85% (inactive)
19,Cc1cccc(-c2nc(SCC(=O)Nc3cccc(C(F)(F)F)c3)n3[nH]c(=O)cc3n2)c1,-3% (active)
20,Cc1cc(Cl)ccc1NC(=O)CCCn1nc(C)c2c(C)n(-c3ccccc3)nc2c1=O,118% (inactive)
21,COc1ccc(NC(=O)NC(C)c2c(-n3cccc3)sc(C)c2C)cc1OC (stereo not drawn),76% (inactive)
